This is a sample that favours compounds with a hit; in the whole collection about 18% have one here.
LDHA block = qHTS assay for inhibitors of human lactate dehydrogenase | 0.15% of 480,000 active | L-lactate dehydrogenase A chain (Homo sapiens), P00338 | AID 1347041, 2019 | purified LDHA, NADH/diaphorase-resazurin fluorescence; stronger effect = lower value | activity change, % (values are at about 110 or 230 µM); in the data active = activity change below about -30%; inconclusive = mostly about -25% to -30%;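 note: plate controls were DMSO wells for no effect and wells without enzyme for full effect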
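Human LDH5 at 2 nM final in Tris HCl pH 7.4 with 0.06 mM NADH and 0.2 mM pyruvate, reacted 5 minutes at room temperature. Remaining NADH coupled via diaphorase/resazurin; resorufin fluorescence read at 0 and 20 minutes, normalized to enzyme-free and DMSO wells.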
RORg inh = qHTS for inhibitors of ROR gamma transcriptional activity | Nuclear receptor ROR-gamma (Mus musculus), P51450 | Drosophila S2 Gal4-RORgamma UAS-luciferase reporter, 20 h | Potency, µM (highest dose often 53.6 µM), for the others: top-dose activity change, negative = inhibition, hits mostly inhibitors | 5.4% of 310,000 active; note: potency is the fitted concentration of half-maximal effect; nearly all actives have a fitted effect of over 60% in size
Target sequence (P51450 whole entry, looked up, the tested form may be a part): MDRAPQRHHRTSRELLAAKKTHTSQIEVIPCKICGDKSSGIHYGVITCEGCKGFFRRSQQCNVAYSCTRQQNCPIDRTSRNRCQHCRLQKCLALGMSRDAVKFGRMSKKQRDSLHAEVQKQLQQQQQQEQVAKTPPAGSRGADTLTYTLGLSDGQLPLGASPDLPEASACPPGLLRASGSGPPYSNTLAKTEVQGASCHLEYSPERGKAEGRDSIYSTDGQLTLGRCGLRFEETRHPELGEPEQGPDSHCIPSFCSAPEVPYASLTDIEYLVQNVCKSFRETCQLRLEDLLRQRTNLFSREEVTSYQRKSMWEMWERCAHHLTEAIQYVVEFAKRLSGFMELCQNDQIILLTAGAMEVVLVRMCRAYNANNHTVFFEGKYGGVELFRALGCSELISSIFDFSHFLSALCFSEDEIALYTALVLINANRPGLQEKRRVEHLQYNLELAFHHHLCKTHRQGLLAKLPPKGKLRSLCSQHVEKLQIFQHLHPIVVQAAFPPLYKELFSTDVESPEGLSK
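Stably transfected Drosophila Schneider cells are the test system, with ROR gamma fused to Gal4 and luciferase under UAS control; luminescence is read after 20 hr of 700 uM copper sulfate induction at ambient temperature.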
TDP1 cell CPT = qHTS for Inhibitors of human tyrosyl-DNA phosphodiesterase 1 (TDP1): qHTS in cells in presence of CPT. 12% of 420,000 active. chicken DT40 Tdp1-/-;hTDP1 cells + 20 nM CPT, ATP luminescence, 48 h. Potency, µM (highest dose often 46.2 µM), inactives show top-dose activity change, negative = growth inhibition, actives largely listed as inhibitors. AID 686979, 2013; note: potency is the fitted concentration of half-maximal effect; nearly all actives have a fitted effect of over 55% in size
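Chicken DT40 Tdp1-/- cells complemented with human TDP1, 400 cells/well, exposed to compounds plus 20 nM camptothecin for at least 48 h at 37 C; viability read as ATP content by CellTiter-Glo luminescence.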
VP16 counter = VP16 counterscreen qHTS for inhibitors of ROR gamma transcriptional activity; Drosophila S2 Gal4-VP16 UAS-luciferase, luminescence, 20 h; Potency, µM (highest dose often 53.6 µM), for inactives: at the top dose activity, negative = inhibition, most hits filed as inhibitors; 3.5% of 310,000 active;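 note: Gal4-VP16 expression switched on by copper sulfate through the metallothionein promoter; potency is the fitted concentration of half-maximal effect; nearly all actives have a fitted effect of over 50% in size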
IL-1B inflam inh = qHTS for Inhibitors of Inflammasome Signaling: IL-1-beta AlphaLISA Primary Screen | THP-1 LPS/ATP IL-1B secretion, AlphaLISA, 16 h; stronger effect = lower value | activity change, % at 57.5 µM | 4.7% of 360,000 active | AID 743279, 2014; in the data active = activity change below about -50%; inconclusive = mostly about -30% to -49%
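Secreted IL-1B measured by AlphaLISA bead assay after 16 h compound exposure of THP-1 cells; compounds (final up to 57.5 uM) added 1 h before LPS (250 ng/mL) and ATP (1.25 mM) stimulation; lower signal means less secretion.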
TDP1 cell noCPT = qHTS for Inhibitors of human tyrosyl-DNA phosphodiesterase 1 (TDP1): qHTS in cells in absence of CPT; 15% of 420,000 active; DT40 Tdp1-/- hTDP1 cells, no CPT, ATP luminescence, 48 h; AID 686978, 2013; Potency, µM (top dose mostly 46.2 µM), without a hit: at the highest dose activity change, negative = growth inhibition, most hits filed as inhibitors; note: potency is the fitted concentration of half-maximal effect; nearly all actives have a fitted effect of over 55% in size
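Chicken DT40 Tdp1-/- cells stably complemented with human TDP1 were seeded at 400 cells/well with DMSO in place of 20 nM camptothecin. After compound pinning, cells grew at least 48 hr at 37 °C; viability read by CellTiter-Glo luminescence.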
Starred values were filed as active, the others as inactive; ? = inconclusive; . = no result given; ! = a repeat was not active; [ ] = remark or other dose. Unless noted, calls come from the whole dose curve; as a rule, active = well fitted curve in the direction sought with a large enough effect; inconclusive = small, poorly fitted or top-dose-only effect, or another doubt; inactive = no such curve, though single readings can be large; an effect the other way counts as inactive or inconclusive. Unless noted, % is set by controls: 0 for no effect and ±100 for the full control effect.

SMILES | LDHA block | RORg inh | TDP1 cell CPT | VP16 counter | IL-1B inflam inh | TDP1 cell noCPT
O=c1[nH][nH]cc1C=Nc1cc(Cl)ccc1O | 7.3 | -20.1% | 20.6µM* | -4.3% | -1.2 | ?
CCOC(=O)c1c(C)[nH]c(C(=O)OC(C)C(N)=O)c1C (configuration not stated) | -1.6 | . | . | . | . | .
CCCOc1ccc(-c2cc(C(=O)O)c3cc(C)ccc3n2)cc1 | 8.4 | . | . | . | . | .
O=C(N/N=C/c1ccco1)c1cc(-c2ccncc2)nc2ccccc12 | -2.4 | . | 7.31µM* | . | 33.7 | 7.31µM*
COc1ccc(/C=C2\CCCC3C2=NN(C(=O)CSc2ncn[nH]2)C3c2ccc(OC)cc2)cc1 (configuration not stated) | -4.8 | 39.6% | 18.4µM* | -4.4% | -85.1* | 23.1µM*
CCOC(=O)C1C2C=CC3(CN(Cc4cccs4)C(=O)C13)O2 (configuration not stated) | 0.1 | 0.4% | ? | 1.8% | -0.5 | 20.6µM*
CCCCCNC(=O)CCc1c(C)nc2nc(N)nn2c1C | 11.5 | . | . | . | . | .
CSc1ccccc1C(=O)N1CCOCC1 | -7.5 | -36.8% | -6.3% | 1.7% | 10.6 | -0.1%
O=c1c(O)c(-c2cc(O)c(O)c(O)c2)oc2cc(O)ccc12 | . | -29.2% | . | -16.0% | . | .
C[C@H]1Cn2cnc(C(=O)Nc3cccc(Cl)c3)c2C(=O)N1 | -1.7 | . | ? | . | -9.5 | 11.6µM*
Nc1ccccc1C(=O)NCCCNC(=O)c1cnccn1 | -8.0 | . | . | . | . | .
O=C(CCc1ncc(-c2ccccc2Cl)o1)Nc1ccc(F)cc1 | 0.6 | . | . | . | . | .
COc1ccc(/C=C/c2nc(C#N)c(NCc3ccco3)o2)cc1OC | -2.0 | . | . | . | . | .
Cc1cccc(-c2onc3ccc(C4(C)OCCO4)cc23)c1 | -0.4 | ? | ? | -10.9% | -9.5 | 14.6µM*
CCN(C(=O)C1CCCO1)C1CC1 (configuration not stated) | -4.9 | . | . | . | . | .
O=S(=O)(Cc1ccccc1)N(O)c1ccccc1 | 10.5 | 16.5% | 20.6µM* | -13.9% | -63.0* | 23.1µM*
O=C(c1ccco1)N1CCC2(CC1)CN(C(c1ccccc1)c1ccccc1)C2 | . | ? | ? | -12.4% | . | 14.6µM*
O=C(NCCCN1CCN(c2ccccc2F)CC1)C1COc2ccccc2C1 (configuration not stated) | -2.3 | . | 25.9µM* | . | . | ?
CC1CCCN(c2nc3c(c(=O)[nH]c(=O)n3C)n2CCSc2nc3ccccc3o2)C1 (configuration not stated) | 2.6 | 1.2% | -7.1% | -8.0% | 11.6 | -17.9%
CC(C)(C)OC(=O)N1CCC(c2c(C(=O)NC3CC3)cnn2-c2ccccc2)CC1 | -2.8 | -13.7% | -2.9% | -8.5% | 36.6 | 4.9%
Cc1cccc(NC(=O)N2CCC(CCNS(=O)(=O)c3c(C)cc(C)cc3C)CC2)c1 | -0.7 | . | . | . | . | .
Cc1ccc(-c2cnc(-c3ccncc3)o2)cc1 | -0.5 | 38.0% | -28.3% | ? | 0.1 | ?
Cc1ccccc1CN(C)CC(=O)Nc1ccccc1-c1ccccc1 | 3.5 | 184.2% | -18.0% | ? | -4.0 | ?
C/C(=N\NC(=O)c1ccc2c(c1)OCCO2)c1ccccc1 | -8.7 | 5.62µM* | 18.8% | 7.94µM* | 22.2 | 0.6%
Cc1cc(OCc2nnc(SCc3cc(=O)c4cc(C(N)=O)ccc4[nH]3)n2C)cc(C)c1Cl | 5.3 | . | . | . | . | .
SMILES | LDHA block | RORg inh | TDP1 cell CPT | VP16 counter | IL-1B inflam inh | TDP1 cell noCPT
CCC(=O)N1CCc2cc(Br)cc(S(=O)(=O)N3CCCCC3CC)c21 (configuration not stated) | -0.4 | 14.1% | ? | -0.2% | 16.7 | 20.6µM*
CCOc1ccccc1NC(=O)Nc1ccc2nc(N3CCN(C)CC3)cc(C)c2c1 | 2.6 | . | ? | . | . | 23.1µM*
C=CCNC(=S)N(CC)c1cccc2ccccc12 | -3.8 | 7.08µM* | 6.3% | ? | 36.1 | ?
O=S(=O)(O)CCl | 2.0 | . | . | . | . | .
CC(NC(=O)c1ccc2c(c1)NC(=O)CO2)c1cccs1 (configuration not stated) | -0.3 | . | . | . | . | .
O=C(c1ccccc1)N1N=C(c2ccccc2)CC1c1ccccc1O (configuration not stated) | -1.5 | 4.47µM* | 23.1µM* | 3.98µM* | -108.0* | ?
O=C(Nc1nc(-c2ccc(-c3ccccc3)cc2)cs1)C1CCN(C(=O)c2ccoc2)CC1 | -5.2 | . | . | . | . | .
COC(=O)CCS(=O)(=O)c1nc(-c2ccccc2)cc(C(F)(F)F)n1 | 3.0 | 7.08µM* | 3.26µM* | 5.62µM* | -105.1* | 2.31µM*
O=C1NC[C@H](Cc2ccc(O)cc2)N(CCc2cc(C(F)(F)F)cc(C(F)(F)F)c2)C1=O | 5.5 | . | -12.7% | . | -5.8 | -20.5%
O=C(Nc1cccc(-c2nc3ncccc3o2)c1)c1ccc(-c2cccc(Cl)c2Cl)o1 | -7.0 | . | 5.8µM* | . | . | 6.51µM*
CCOC(=O)c1ccc2c3c(cccc13)CC2 | -1.7 | . | . | . | . | .
CC(=O)c1cccc(NS(=O)(=O)c2ccc(C(=O)Nc3ccccc3)cc2)c1 | -4.7 | ? | 18.4µM* | 10µM* | -12.0 | 11.6µM*
CC(=O)Oc1cc2c(cc1Cl)C1(CC(c3ccccc3Cl)O2)CC(C)(C)NC(=S)N1 (configuration not stated) | -1.3 | 10µM* | 3.26µM* | ? | -23.5 | 2.59µM*
CCC(C)NC(=O)Nc1ccc2c(c1)N(C)C(=O)c1ccccc1S2 (configuration not stated) | -2.7 | -15.9% | ? | 2.1% | 6.4 | 6.9%
Cc1cccc(-c2nc(Cn3c(SCc4cccc(C(F)(F)F)c4)nc4ccncc43)c(C)o2)c1 | -8.8 | . | 14.6µM* | . | . | ?
COCc1ccc(C(=O)Nc2cccc(S(=O)(=O)N(C)c3ccccc3)c2)cc1 | -0.4 | . | 18.4µM* | . | -13.0 | 18.4µM*
CCCOc1ccc(-c2nc(N3CCN(C)CC3)c3ccccc3n2)cc1 | -0.9 | -22.4% | 23.1µM* | -12.7% | -20.2 | ?
O=C(CC(c1ccccc1)c1ccco1)N1CCCCC1 (configuration not stated) | . | 32.5% | . | -2.5% | . | .
COc1ccccc1OCC(=O)Nc1ccc(C(=O)Nc2ccccc2C(=O)O)cc1 | -3.9 | . | -21.5% | . | 24.5 | ?
Nc1c(C(=O)N/N=C/c2cccnc2)oc2nc(-c3ccccc3)cc(-c3ccco3)c12 | 13.3 | -28.4% | ? | 7.4% | . | 14.6µM*
O=C(Nc1ccc(CN2CCOCC2)cc1)c1ccc(Cl)cc1Cl | -8.2 | -13.0% | -26.3% | 1.9% | 0.0 | -11.0%
CCOC(=O)CNC(=S)N(Cc1ccccc1)Cc1cccs1 | -3.4 | -18.5% | 0.1% | 1.0% | -4.9 | -2.2%
Clc1ccc(C[n+]2cc(-c3ccccc3)n3c2CCC3)cc1Cl | -11.0 | 18.4% | 6.51µM* | -7.7% | -66.5* | 3.66µM*

Source: PubChem BioAssay
